# In PubChem BioAssay (Tox21):
# Results filed as inconclusive are left out. Entries that show only a call come without a potency. Calls of active or inactive are those of the source. Unless noted, calls come from the whole dose curve; as a rule, active = well fitted curve in the direction sought with a large enough effect in the repeat runs; inconclusive = weak or mixed curves; inactive = no such curve, though single readings can be large; an effect the other way counts as inactive or inconclusive. Non-standard residues stand in square brackets, D forms with d. Residues, ends and D or L forms follow the SMILES beside them. Orn = NCCC[C@H](N)C(=O)O
# Experiments:
# [1] = qHTS assay to identify aromatase inhibitors - cell viability counter screen (AID 743084);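 note: cells stimulated with testosterone during compound exposure; nearly all actives have a fitted effect of over 55% in size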; note: potency is the fitted concentration of half-maximal effect
# [2] = biological target: Aryl hydrocarbon receptor (Homo sapiens) (UniProt P35869); assay: qHTS assay to identify small molecule that activate the aryl hydrocarbon receptor (AhR) signaling pathway (AID 743085);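 note: HG2L7.5c1 human HepG2 liver cells with stably integrated DRE-driven firefly reporter; series mostly up to about 70 µM; nearly all actives have a fitted effect of over 15% in size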
# Method in brief: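 Compounds were tested in HepG2 hepatocellular carcinoma cells harbouring a stably integrated luciferase gene under control of 20 DREs. Increased reporter signal after 24 h treatment at 37C was taken as AhR activation.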
# [3] = qHTS assay to identify small molecule antagonists of the peroxisome proliferator-activated receptor gamma (PPARg) signaling pathway - cell viability counter screen (AID 743194); note: nearly all actives have a fitted effect of over 55% in size; note: potency is the fitted concentration of half-maximal effect
# Method in brief: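 Viability was measured as CellTiter-Glo luminescence in GeneBLAzer PPARg UAS-bla HEK293H cells. These cells had been exposed 17 h at 37 C to compounds together with rosiglitazone at 50 nM final, with the beta-lactamase readout taken in the same wells.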
# [4] = qHTS assay for small molecule activators of the heat shock response signaling pathway - cell viability counter screen (AID 743209); note: nearly all actives have a fitted effect of over 50% in size; note: potency is the fitted concentration of half-maximal effect
# Method in brief: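 Viability of HSE-bla HeLa cells is measured with CellTiter-Glo in the wells already used for the reporter read. Compound exposure lasts 5 h at 37 C, and luminescence is read after 30 min at room temperature.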
# [5] = qHTS assay to identify small molecule that activate the aryl hydrocarbon receptor (AhR) signaling pathway - cell viability counter screen (AID 743086); note: nearly all actives have a fitted effect of over 45% in size; note: potency is the fitted concentration of half-maximal effect
# Method in brief: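 Cytotoxicity counter screen: CellTiter-Fluor signal (30 min, 37 C) in 4000 HepG2 cells/well carrying the DRE-luciferase reporter, following 24 h compound exposure at 37 C.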
# [6] = biological target: Peroxisome proliferator-activated receptor gamma (Homo sapiens) (UniProt P37231); assay: qHTS assay to identify small molecule antagonists of the peroxisome proliferator-activated receptor gamma (PPARg) signaling pathway (AID 743191; calls by dose curve; note: nearly all actives have a fitted effect of over 30% in size; note: potency is the fitted concentration of half-maximal effect)
# Method in brief: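 Beta-lactamase reporter under UAS control in HEK293H PPARg-bla cells; compound treatment 17 h at 37C. Read-out: fluorescence intensity after 1 h room-temperature incubation with LiveBLAzer B/G FRET substrate.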
# [7] = biological target: Peroxisome proliferator-activated receptor gamma (Homo sapiens) (UniProt P37231); assay: qHTS assay to identify small molecule agonists of the peroxisome proliferator-activated receptor gamma (PPARg) signaling pathway (AID 743094; active = well fitted activation curve with a large enough effect in the signal ratio in the repeat runs, not every such curve was filed as active; the % refers to the signal ratio)
# Method in brief: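 Reporter activation was scored by fluorescence of cleaved LiveBLAzer B/G substrate (1 h, room temperature) in PPARg-bla HEK293H cells previously treated 17 h at 37C with DMSO-dissolved compounds.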
# [8] = qHTS assay for small molecule activators of the heat shock response signaling pathway (AID 743210; active = well fitted activation curve with a large enough effect in the signal ratio in the repeat runs, with a control signal flat, not every such curve was filed as active; the % refers to the signal ratio;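 note: HeLa cells with beta-lactamase reporter driven by heat shock elements; series mostly up to about 63 µM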)
# Method in brief: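 Fluorescence from a cleaved B/G FRET substrate (2.5 h, room temp) reports HSE-driven beta-lactamase in HeLa cells treated 5 h at 37 C with DMSO-dissolved compounds.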
# [9] = qHTS assay for small molecule agonists of the antioxidant response element (ARE) signaling pathway - cell viability counter screen (AID 743203; calls by dose curve; note: nearly all actives have a fitted effect of over 55% in size; note: potency is the fitted concentration of half-maximal effect)
# Method in brief: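 Viability counter screen: stably transfected ARE-bla HepG2 line, 16 hrs compound exposure at 37C/5% CO2, ATP-based CellTiter-Glo luminescence measured in the reporter wells.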
# Peroxisome proliferator-activated receptor gamma (Homo sapiens), sequence (P37231 whole entry, looked up): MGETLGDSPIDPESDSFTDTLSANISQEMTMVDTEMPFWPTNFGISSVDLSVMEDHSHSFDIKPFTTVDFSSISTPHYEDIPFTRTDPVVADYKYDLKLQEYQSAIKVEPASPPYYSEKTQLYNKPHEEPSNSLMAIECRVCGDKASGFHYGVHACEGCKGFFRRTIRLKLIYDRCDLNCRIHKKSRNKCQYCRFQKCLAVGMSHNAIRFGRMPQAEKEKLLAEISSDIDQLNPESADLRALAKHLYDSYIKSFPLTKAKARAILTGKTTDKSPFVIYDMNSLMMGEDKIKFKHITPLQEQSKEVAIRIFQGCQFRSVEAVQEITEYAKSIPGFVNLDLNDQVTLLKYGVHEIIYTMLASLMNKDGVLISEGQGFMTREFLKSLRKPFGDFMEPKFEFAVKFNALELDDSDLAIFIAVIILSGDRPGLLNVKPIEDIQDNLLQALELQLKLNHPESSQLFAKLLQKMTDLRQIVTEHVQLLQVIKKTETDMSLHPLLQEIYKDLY
# Aryl hydrocarbon receptor (Homo sapiens), sequence (P35869 whole entry, looked up): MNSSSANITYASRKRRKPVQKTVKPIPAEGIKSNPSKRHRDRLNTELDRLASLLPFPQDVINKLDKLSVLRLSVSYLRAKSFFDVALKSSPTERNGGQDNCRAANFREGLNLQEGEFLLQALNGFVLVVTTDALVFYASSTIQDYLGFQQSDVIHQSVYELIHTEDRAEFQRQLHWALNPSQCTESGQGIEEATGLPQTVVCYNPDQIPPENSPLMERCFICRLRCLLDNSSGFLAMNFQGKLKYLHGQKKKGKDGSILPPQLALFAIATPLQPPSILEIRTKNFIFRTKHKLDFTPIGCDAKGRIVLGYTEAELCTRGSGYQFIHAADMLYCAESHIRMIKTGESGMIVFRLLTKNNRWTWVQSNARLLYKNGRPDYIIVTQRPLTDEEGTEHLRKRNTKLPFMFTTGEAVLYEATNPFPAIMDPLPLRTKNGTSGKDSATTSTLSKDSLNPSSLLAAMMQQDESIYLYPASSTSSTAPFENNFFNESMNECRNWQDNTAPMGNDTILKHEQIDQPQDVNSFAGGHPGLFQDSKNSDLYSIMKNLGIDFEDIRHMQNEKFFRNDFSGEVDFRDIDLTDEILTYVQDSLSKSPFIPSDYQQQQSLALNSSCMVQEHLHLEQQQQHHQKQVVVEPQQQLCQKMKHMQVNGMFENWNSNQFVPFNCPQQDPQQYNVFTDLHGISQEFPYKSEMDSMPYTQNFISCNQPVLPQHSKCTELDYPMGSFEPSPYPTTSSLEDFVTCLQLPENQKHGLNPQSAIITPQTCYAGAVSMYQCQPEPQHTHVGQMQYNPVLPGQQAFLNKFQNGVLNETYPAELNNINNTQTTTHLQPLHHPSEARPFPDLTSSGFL
smiles,measurement,setting,value
CCCCCCCCCC[N+](C)(CCCCCCCCCC)CCC[Si](OC)(OC)OC,Potency,[1],61.1 µM (active)
same,Potency,[2],inactive
same,Potency,[3],30.9 µM (active)
same,Potency,[4],13.8 µM (active)
N=C(N)c1ccc(/C=C/c2ccc(C(=N)N)cc2O)cc1,Potency,[1],inactive
same,Potency,[5],inactive
CC(=O)[C@]1(O)Cc2c(O)c3c(c(O)c2[C@@H](O[C@H]2C[C@H](N)[C@H](O)[C@H](C)O2)C1)C(=O)c1ccccc1C3=O,Potency,[1],13.3 µM (active)
same,Potency,[5],13.3 µM (active)
same,Potency,[6],4.22 µM (active)
same,Potency,[3],inactive
c1ccc(-n2cnnn2)cc1,Potency,[1],inactive
same,Potency,[7],inactive
COc1cc2c(cc1O)CCN[C@]21CS[C@@H]2c3c(OC(C)=O)c(C)c4c(c3[C@H](COC1=O)N1[C@@H]2[C@H]2c3c(cc(C)c(OC)c3O)C[C@@H]([C@@H]1O)N2C)OCO4,Potency,[1],24.3 µM (active)
same,Potency,[5],0.0168 µM (active)
c1ccc2occc2c1,Potency,[1],68.6 µM (active)
same,Potency,[7],inactive
same,Potency,[4],inactive
CC(C)CCC[C@@H](C)[C@H]1CC[C@H]2[C@@H]3CC[C@@H]4C[C@H](O)CC[C@]4(C)[C@H]3CC[C@]12C,Potency,[1],inactive
same,Potency,[5],inactive
same,Potency,[7],inactive
CC(C)(COP(=O)(O)OP(=O)(O)OC[C@H]1O[C@@H](n2cnc3c(N)ncnc32)[C@H](O)[C@@H]1OP(=O)(O)O)C(O)C(=O)NCCC(=O)NCCS (some centres undefined),Potency,[1],inactive
same,Potency,[5],inactive
same,Potency,[7],inactive
Nc1nc(/C(=C/CC(=O)O)C(=O)N[C@@H]2C(=O)N3C(C(=O)O)=CCS[C@H]23)cs1,Potency,[1],inactive
same,Potency,[5],inactive
same,Potency,[7],inactive
CCCCC/C=C\C=C\C(=O)OCC,Potency,[1],56.8 µM (active)
same,Potency,[5],inactive
Oc1ccc(Cl)cc1C1CCCC1,Potency,[1],inactive
same,Potency,[7],inactive
same,Potency,[6],inactive
same,Potency,[3],inactive
same,Potency,[4],inactive
same,outcome,[8],inactive
C=C1C(=C/C=C2\CCC[C@]3(C)[C@@H]([C@H](C)CCCC(C)C)CC[C@@H]23)C[C@@H](O)C[C@@H]1O,Potency,[1],inactive
same,Potency,[5],inactive
Oc1ccc(Cl)c2c1CCC2,Potency,[1],inactive
same,Potency,[5],inactive
same,Potency,[7],inactive
Cc1cc(Br)ccc1NC(=O)CCl,Potency,[1],13.7 µM (active)
same,Potency,[5],54.5 µM (active)
same,Potency,[3],7.76 µM (active)
same,Potency,[9],54.5 µM (active)
same,Potency,[4],12.3 µM (active)
C[Se]CC[C@H](N)C(=O)O,Potency,[1],inactive
same,Potency,[7],inactive
CCCCCCCCCCCCN1CCCC1=O,Potency,[1],inactive
same,Potency,[7],inactive
same,Potency,[3],54.9 µM (active)
same,Potency,[9],61.1 µM (active)
same,Potency,[4],21.9 µM (active)
N[C@@H](Cc1cnc[nH]1)C(=O)O,Potency,[1],inactive
same,Potency,[5],inactive
same,Potency,[7],inactive
C[C@@H]1O[C@@H]1P(=O)(O)O,Potency,[1],inactive
same,Potency,[5],inactive
same,Potency,[7],inactive
CCCCCN=C(N)N/N=C/c1c[nH]c2ccc(OC)cc12,Potency,[1],inactive
same,Potency,[7],inactive
same,Potency,[3],13.3 µM (active)
same,Potency,[9],10.6 µM (active)
same,Potency,[4],29.8 µM (active)
c1ccc2c(c1)OCC(CN1CCCCC1)O2 (centres undefined),Potency,[1],inactive
same,Potency,[5],inactive
same,Potency,[7],inactive
CC(C)[N+]1(C)[C@@H]2CC[C@H]1CC(OC(=O)C(CO)c1ccccc1)C2 (some centres undefined),Potency,[1],inactive
same,Potency,[7],inactive
CC(C)(O/N=C(\C(=O)N[C@@H]1C(=O)N2C(C(=O)[O-])=C(C[n+]3ccccc3)CS[C@H]12)c1csc(N)n1)C(=O)O,Potency,[1],inactive
same,Potency,[5],inactive
same,Potency,[7],inactive
O=C(O)COc1ccccc1/C=N/NC(=O)c1ccncc1,Potency,[1],inactive
same,Potency,[5],inactive
same,Potency,[7],inactive
CCc1cn([C@H]2C[C@H](O)[C@@H](CO)O2)c(=O)[nH]c1=O,Potency,[1],inactive
same,Potency,[5],inactive
same,Potency,[7],inactive
O=C1c2ccccc2C(=O)C1c1ccc(F)cc1,Potency,[1],inactive
same,Potency,[5],inactive
same,Potency,[7],inactive
CC(C)C[C@@H]1NC(=O)[C@H](CCCN)NC(=O)[C@H](C(C)C)NC(=O)[C@@H]2CCCN2C(=O)[C@@H](Cc2ccccc2)NC(=O)[C@H](CC(C)C)NC(=O)[C@H](CCCN)NC(=O)[C@H](C(C)C)NC(=O)[C@@H]2CCCN2C(=O)[C@@H](Cc2ccccc2)NC1=O (cyclo(V[Orn]L[dF]PV[Orn]L[dF]P)),Potency,[2],inactive
CCC(C)(C)c1ccc(CC(C)CN2C[C@@H](C)O[C@@H](C)C2)cc1 (some centres undefined),Potency,[5],inactive
same,Potency,[6],inactive
same,Potency,[9],inactive
same,Potency,[4],inactive
same,outcome,[8],inactive
CC[C@@H](C(=O)[C@@H](C)[C@@H](O)[C@H](C)CCc1ccc(C)c(O)c1C(=O)O)[C@H]1O[C@](CC)([C@H]2CC[C@](O)(CC)[C@H](C)O2)C[C@@H]1C,Potency,[2],inactive
same,Potency,[5],29.8 µM (active)
same,Potency,[7],inactive
CO/N=C(\C(=O)N[C@@H]1C(=O)N2C(C(=O)O)=C(COC(C)=O)CS[C@H]12)c1csc(N)n1 (stereo in doubt),Potency,[5],inactive
CS(=O)(=O)c1ccc([C@@H](CC2CCCC2)C(=O)Nc2cnccn2)cc1Cl,Potency,[2],inactive
CC(=O)N(C)C,Potency,[2],inactive
Cc1cc(N)c2ccccc2[n+]1CCCCCCCCCC[n+]1c(C)cc(N)c2ccccc21,Potency,[2],inactive
same,Potency,[5],inactive
same,Potency,[7],inactive
